Assay outcomes from PubChem.
Sampled rows, rich in hits. Any-hit rate of the full collection: about 3%.
KKLEB cytotox = cytotoxicity in KKLEB CF airway cells, primary screen, cytotoxicity control for CF NF-kB inhibitor project, cell-based, uHTS, fluorescence assay plates | KKLEB CF airway cells viability, ATPlite luminescence, overnight; hits give low values; cells stimulated with P. aeruginosa culture filtrate | activity change (cytotoxicity), % at 5 µM | 360,000 compounds, 0.36% hits | AID 602141, 2011;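 active = corrected activity change at or below -50% at 5 µM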
ABHD5 PLIN5 PPI = ABHD5-PLIN5 interaction inhibitors, primary screen, cell lysate, split luciferase complementation, luminescence; Split G. princeps luciferase complementation, 4 h; 360,000 compounds, 0.78% hits; inhibition, % at 4 µM; Perilipin-5 (Homo sapiens) + 1-acylglycerol-3-phosphate O-acyltransferase ABHD5 (Homo …;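 active = inhibition above the mean inhibition across every tested compound plus 3 SD, cut at about 22% in these data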
Target sequence (Q00G26 whole entry, looked up): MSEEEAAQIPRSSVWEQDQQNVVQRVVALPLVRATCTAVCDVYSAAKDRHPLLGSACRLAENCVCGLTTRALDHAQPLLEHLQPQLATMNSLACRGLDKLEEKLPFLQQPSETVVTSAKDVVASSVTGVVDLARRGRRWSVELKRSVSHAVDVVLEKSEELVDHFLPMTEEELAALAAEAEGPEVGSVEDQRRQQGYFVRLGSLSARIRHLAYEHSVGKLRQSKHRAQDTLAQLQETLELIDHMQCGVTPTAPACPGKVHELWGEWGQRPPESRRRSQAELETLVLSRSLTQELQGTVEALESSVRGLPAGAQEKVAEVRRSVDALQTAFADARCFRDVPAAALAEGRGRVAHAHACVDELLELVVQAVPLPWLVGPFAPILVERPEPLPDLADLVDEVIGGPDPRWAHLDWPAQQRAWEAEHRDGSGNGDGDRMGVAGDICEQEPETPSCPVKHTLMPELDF
Target sequence (Q8WTS1 whole entry, looked up): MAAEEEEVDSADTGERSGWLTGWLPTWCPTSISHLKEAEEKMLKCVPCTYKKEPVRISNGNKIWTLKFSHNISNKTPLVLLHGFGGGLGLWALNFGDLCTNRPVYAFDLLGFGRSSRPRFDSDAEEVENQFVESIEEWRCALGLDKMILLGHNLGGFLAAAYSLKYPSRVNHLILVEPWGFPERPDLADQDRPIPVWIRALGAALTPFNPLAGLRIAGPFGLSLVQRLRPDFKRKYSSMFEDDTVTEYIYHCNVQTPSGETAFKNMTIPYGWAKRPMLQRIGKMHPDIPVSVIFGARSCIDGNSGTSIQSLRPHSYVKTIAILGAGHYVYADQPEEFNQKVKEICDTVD
CF NFkB inh = inhibitors of PAF-induced NF-kB signaling, primary screen, cell-based, GFP fluorescence, uHTS; 360,000 compounds, 0.86% hits; AID 588850, 2011; inhibition, % at 5 µM; KKLEB NF-kB-GFP reporter, GFP fluorescence overnight;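 active = at least 50% inhibition at 5 µM, scaled per plate between neutral and stimulator controls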;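 also: PAF is a Pseudomonas aeruginosa culture filtrate used as stimulus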
Peg3 promoter = Peg3 promoter-driven luciferase inhibitors, primary screen, cell-based, HeLa, luciferase luminescence | inhibition, % at 20 µM | 360,000 compounds, 1.7% hits | HeLa PEG-Prom luciferase reporter, overnight;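 active = inhibition of at least 50% at 20 µM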
HIF-2a block = HIF-2a reporter inhibitors, primary screen, luminescence, 786-0 RCC cells; inhibition, % at 18.8 µM; 786-0 RCC cells HIF-2a reporter, luciferase luminescence, overnight; AID 624352, 2012; 360,000 compounds, 0.72% hits;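 active = inhibition of the luminescence signal of 40% or more relative to plate controls, in a single-dose primary screen at 18.75 µM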
TRPM1 prom inh = inhibitors of MITF-dependent TRPM1 promoter reporter, primary screen, cell-based, SK-MEL-5, single point, luciferase | 330,000 compounds, 0.83% hits | SK-MEL-5 TRPM1 promoter luciferase, 24 h | inhibition, % at 12.5 µM;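 active = mean inhibition across replicates of 60% or more, whatever share of single replicates reaches that level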
Of the large screens only hits and unclear results are named; the others gave an inactive call; ! = not confirmed by another sample.

CCc1nc(Nc2ccc3c(c2)OCCO3)c2oc3ccccc3c2n1	Peg3 promoter 69.2
COc1ccc(CN2C(=O)C(CC(=O)NCCCCc3ccccc3)CC(C(=O)N(C)C)=C2C)cc1 (stereo unspecified)	none (no result: TRPM1 prom inh)
Cc1occc(=O)c1OC(=O)Nc1ccc(Cl)c(Cl)c1	KKLEB cytotox -65, CF NFkB inh 77
c1ccc(C2(CN3CCNC[C@H]3Cc3cccc4ccccc34)CC2)cc1	Peg3 promoter 78.8 (no result: TRPM1 prom inh)
COc1cccc(Nc2nc(C(N)CCc3ccccc3)cs2)n1 (stereo unspecified)	Peg3 promoter 109 (no result: TRPM1 prom inh)
CN(Cc1ccccc1)C1=CC(=[N+]2CCCC2)CC(C)(C)C1	TRPM1 prom inh 77.2
CCOc1ccc(-c2[nH]ncc2-c2ccc(Cl)cc2)c(O)c1	Peg3 promoter 55
CC(C)Nc1nc(Cl)nc(N(C#N)CN2C(=O)c3ccccc3S2(=O)=O)n1	none
C=CCn1cnc2c(c1=O)c1nc3ccccc3nc1n2/N=C/c1cccc(OC)c1OC	Peg3 promoter 61.1
Cc1cc(C2=NNC(=NC3CC3)SC2)c(C)n1-c1ccccc1	Peg3 promoter 103, HIF-2a block 91, TRPM1 prom inh 100
Cc1cc(C)n(-c2ncnc3sc4c(c23)CC(C)CC4)n1 (stereo unspecified)	none
N=C1/C(=C\c2ccc(-c3ccc(C(=O)O)cc3)o2)C(=O)N=C2SC=C(c3ccccc3)N12	CF NFkB inh 72
COc1cc(OC)c2nc(C)c3c(c2c1)N(c1ccc(O)cc1)CC3	Peg3 promoter 65
O=S(=O)(NCC(c1ccc2c(c1)OCO2)N1CCOCC1)c1ccc(Br)cc1 (stereo unspecified)	none
COc1cc2c(c(OC)c1OC)-c1ccc(OC)c(=O)cc1[C@@H](N(C)CC#CCO)CC2	none
N#C/C(=C/c1ccc(-c2ccc([N+](=O)[O-])cc2)o1)c1nnc(N2CCOCC2)n1-c1ccccc1	Peg3 promoter 67
Cc1nnc(C)n1/N=C/c1cc2ccccc2nc1Cl	Peg3 promoter 78
NC(=O)c1cccc(Nc2nc(C(N)Cc3ccc(C(F)(F)F)cc3)cs2)n1 (stereo unspecified)	none (no result: TRPM1 prom inh)
Cc1cc(C)c(S(=O)(=O)/N=C2\C=C(Nc3ccc(C(=O)O)cc3)C(=O)c3ccccc32)c(C)c1	KKLEB cytotox -63.3, CF NFkB inh 91.1, Peg3 promoter 103.3, TRPM1 prom inh 77.8
CCCCC(=O)OCC(=O)C1(O)Cc2c(O)c3c(c(O)c2C(OC2CC(NC(=O)C(F)(F)F)C(O)C(C)O2)C1)C(=O)c1c(OC)cccc1C3=O (stereo unspecified)	Peg3 promoter 74, TRPM1 prom inh 61
Cc1cc(-c2cccnc2)c(C#N)c(SCc2cccc(F)c2)n1	KKLEB cytotox -61.8, CF NFkB inh 54.4
COc1cc(-c2cc(C(=O)N3CCN(c4ccccn4)CC3)c3ccccc3n2)cc(OC)c1OC	none
CCOc1ccc(NC(=O)CN(C)C(=O)c2c(C)nn(Cc3ccccc3Cl)c2C)cc1OCC	none
Cc1cc(-c2csc(N)n2)c(C)n1C	none
CS(=O)(=O)c1ncc(CO)n1Cc1ccccc1	none
Cc1ccc2c(C)nc(Nc3nc(CSc4nnc(C)s4)cc(=O)[nH]3)nc2c1	none
COc1cc(/C=N/NC(=O)C(=O)/C=C2\NC3(CCCC3)Cc3ccccc32)ccc1O	none
COc1ccc2cc(-c3cc(C(=O)O)c4ccccc4n3)ccc2c1	KKLEB cytotox -54
N#C/C(=C/c1ccc(N2CCCCCC2)o1)c1cccc(F)c1	ABHD5 PLIN5 PPI 59
COc1cccc(Nc2nc(C(N)Cc3ccc(F)cc3)cs2)n1 (stereo unspecified)	Peg3 promoter 114 (no result: TRPM1 prom inh)
CCOc1ccc(-c2cc(C(=O)N3CCCC3)c3ccccc3n2)cc1	none
CCOC(=O)N1CCN(S(=O)(=O)c2ccc(C(=O)Nc3nc4ccccc4s3)cc2)CC1	none
CC1=C(C(=O)N(C)C)CC(CC(=O)NCc2cccs2)C(=O)N1Cc1ccc(F)cc1 (stereo unspecified)	none (no result: TRPM1 prom inh)
NC(Cc1ccc(F)cc1)c1csc(Nc2cc(NCc3ccco3)ncn2)n1 (stereo unspecified)	Peg3 promoter 70 (no result: TRPM1 prom inh)
COc1ccccc1C(=O)NC(=Nc1nc2ccccc2o1)NC(=O)c1ccccc1OC	Peg3 promoter 86.1!
C(=N\NCc1ccccc1)/c1ccc2ncccc2c1	none (no result: TRPM1 prom inh)
CC1=C(C(=O)OCCNC(=O)c2ccccc2O)C(c2ccccc2[N+](=O)[O-])C(C(=O)OCC2CCCO2)=C(C)N1 (stereo unspecified)	none
NC(Cc1ccc(Cl)cc1)c1csc(NC(=O)Nc2ccccc2-c2ccccc2)n1 (stereo unspecified)	Peg3 promoter 89.6 (no result: TRPM1 prom inh)
CCC(C)Sc1cccc(-c2nc3ccc(C)cn3c2NCc2ccccc2)c1 (stereo unspecified)	Peg3 promoter 83.2
O=c1ccc2cc(S(=O)(=O)Nc3ccc(Br)cc3)ccc2o1	none
Cc1cc(-c2csc(N)n2)c(C)n1Cc1ccco1	ABHD5 PLIN5 PPI 23
CNC(=O)c1cccc(NC(=O)c2cc(-c3ccccc3)nc3c2cnn3C(C)C)c1	Peg3 promoter 59.1
Cc1nc([N+](=O)[O-])cn1CC(=O)c1ccc(OC(F)(F)F)cc1	none
COC(=O)/C(=N/Nc1ccccc1C)Sc1nnc(C(O)c2ccccc2)n1-c1ccccc1 (stereo unspecified)	none
CCCCN(C)S(=O)(=O)c1ccc(C(=O)N(CCN(C)C)c2nc3ccc(C)cc3s2)cc1	none
COc1cccc(Nc2nc(C(N)Cc3ccc(C(F)(F)F)cc3)cs2)n1 (stereo unspecified)	Peg3 promoter 100 (no result: TRPM1 prom inh)
O=C(NCCOc1ccccc1F)C1CC(=O)N(c2ccc3c(c2)OCCO3)C1 (stereo unspecified)	none
CCCCNc1c(-c2ccc(SC(C)CC)c(OC)c2)nc2ccc(C)cn12 (stereo unspecified)	Peg3 promoter 93.2
COc1ccc(/C=C2\C(=O)N(c3c(Cl)cc(Cl)cc3Cl)N=C2NC(=O)c2cccc([N+](=O)[O-])c2)cc1	Peg3 promoter 76.5, HIF-2a block 44.9
O=C(NCc1ccccc1C(F)(F)F)c1cccc2c1C(=O)c1ccc(N3CCC(N4CCCCC4)CC3)cc1S2(=O)=O	Peg3 promoter 106 (no result: TRPM1 prom inh)
Cc1cccc(NC(=O)CCNC(=O)c2ccc(Br)cc2)c1C	none
COc1ccc(-c2cc(C(=O)N3CCN(c4ccccn4)CC3)c3ccccc3n2)cc1	KKLEB cytotox -61
CCOC(=O)C1=C(C)N(c2ccccc2)C(=O)/C1=C\c1ccco1	none
CNC(=O)NC(=O)CSc1ccc(S(=O)(=O)N(C)C2CCCCC2)cn1	none
COc1ccc(S(=O)(=O)Nc2ccccc2C(=O)Nc2nc(-c3ccc(F)cc3)cs2)cc1OC	CF NFkB inh 52
Cc1cc(C)c(OCC(=O)N(Cc2ccc(N(C)C)cc2)C2CCS(=O)(=O)C2)c(C)c1 (stereo unspecified)	none
COc1ccc(-c2sc3ccc(OC)cc3c2-c2ccc(OCCN3CCOCC3)cc2)cc1	none
COc1ccc(C(N)c2csc(Nc3ccc(C(F)(F)F)cn3)n2)cc1 (stereo unspecified)	none (no result: TRPM1 prom inh)
COc1ccccc1CCC(=O)Nc1ncc(C)s1	none
Cc1ccc(-c2nnn(CC(=O)Nc3ccc(S(=O)(=O)N4CCC(C)CC4)cc3)n2)cc1	Peg3 promoter 63
